Screening results from PubChem.
An excerpt weighted towards active compounds, which were near 2.3% of everything screened.
CHO-K1 Ca antag – counter-screen for M1 antagonists: effect in parental CHO-K1 cells; 0.6% of 360,000 active; inhibition, % at 3 µM; ATP-induced calcium, Fluo-8 fluorescence;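 active = inhibition above a per-plate cutoff, the plate's mean sample inhibition plus 3 SD, cut at about 24% in these data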;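 note: 0% = DMSO plus EC80 ATP and 100% = DMSO alone without ATP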
M1 antag – blocks human M1 muscarinic receptor | CHO-K1 hM1, Fluo-8 calcium fluorescence, ACh EC80 antagonist | inhibition, % at 3 µM | 1.3% of 360,000 active | AID 588852;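 active = percent inhibition above its own plate's cutoff, namely the mean of that plate's compound wells plus 3 SD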;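 note: peak over basal fluorescence ratio during 140 s after agonist addition; 0% = ACh EC80 plus DMSO and 100% = DMSO alone without agonist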
Target sequence (P11229 whole entry, looked up): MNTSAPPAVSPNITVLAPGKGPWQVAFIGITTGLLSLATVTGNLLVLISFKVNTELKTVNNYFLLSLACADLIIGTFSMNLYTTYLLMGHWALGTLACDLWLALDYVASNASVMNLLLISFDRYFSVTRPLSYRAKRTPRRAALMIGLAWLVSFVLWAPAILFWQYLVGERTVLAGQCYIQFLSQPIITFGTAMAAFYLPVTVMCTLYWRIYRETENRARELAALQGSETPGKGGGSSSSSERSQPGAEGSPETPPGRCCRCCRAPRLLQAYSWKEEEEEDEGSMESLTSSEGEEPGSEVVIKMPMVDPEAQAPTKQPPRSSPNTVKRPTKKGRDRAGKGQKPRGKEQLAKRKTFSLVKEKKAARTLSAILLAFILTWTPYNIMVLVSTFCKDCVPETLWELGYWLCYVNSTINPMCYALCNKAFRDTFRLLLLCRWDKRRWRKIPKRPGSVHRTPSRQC
CHO-K1 Ca ag – counter-screen for M1 agonists: effect in parental CHO-K1 cells. Fluo-8 calcium fluorescence; scaled to maximal ATP response, vehicle zero. activation, % at 3 µM. 0.48% of 360,000 active. AID 602248; in the data active = activation above about 15%;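 note: untransfected CHO-K1 host cells lacking M1 receptor as counterscreen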
CHO-K1 Ca PAM – M1 PAM counterscreen hit in parental CHO-K1 cells; ATP EC20, Fluo-8 calcium fluorescence; 0% at ATP EC20, 100% at ATP max; activation, % at 3 µM; 0.02% of 360,000 active;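 active = activation above the run cutoff, the mean activation of all test compounds plus 3 SD, cut at about 40% in these data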;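 note: peak over basal fluorescence ratio in a 140 s read after ATP addition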
M1 PAM – positive allosteric modulators of human M1 muscarinic receptor; CHO-K1 hM1, Fluo-8 calcium fluorescence, ACh EC20; 0% = ACh EC20, 100% = maximal ACh; activation, % at 3 µM; 0.088% of 360,000 active; AID 588819; in the data active = activation above about 19%, passing the limit was not always enough
M1 ag – activates human CHRM1 receptor; P11229; CHO-K1 hM1, Fluo-8 calcium fluorescence, agonist mode; 0% DMSO, 100% acetylcholine EC100; activation, % at 3 µM; 0.33% of 360,000 active; AID 588814;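 active = activation above the run's mean compound activation plus 3 SD, cut at about 16% in these data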;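 note: peak over basal fluorescence ratio within a 140 s kinetic read after compound addition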
Active calls of the source: *.

SMILES	CHO-K1 Ca antag	M1 antag	CHO-K1 Ca ag	CHO-K1 Ca PAM	M1 PAM	M1 ag
COc1ccc(CCN2CC(O)=C(c3nc4ccccc4c(=O)[nH]3)C2=N)cc1OC	30*	-5	0	-8	7	-1
COC(=O)c1ccc(CSc2nnc(C)n2N)o1	-8	-10	1	20	12	-7
CC(C)CC(=O)NC(=S)Nc1sc2c(c1C(N)=O)CCC2	38*	4	-1	-16	-9	1
CN1\C(=C/C=C/C=C/C=[N+](C)C)C(C)(C)c2ccccc21	14	47*	26*	-4	-20	53*
O=C(c1ccco1)N1CCN(CC2CC3C=CC2C3)CC1 (stereo not drawn)	-1	29*	1	7	-12	-5
CCCCCCCCCCC[N+](C)(C)CC/C=C1/c2ccccc2Sc2ccc(Cl)cc21	-14	99*	3	3	-30	-10
O=C(c1cnc2ccc3ccccc3c2c1)c1cc(F)ccc1O	-21	0	4	40*	3	6
CCc1cccc(CC)c1NC(=S)N(CCN(C)C)C(C)c1cccnc1 (stereo not drawn)	1	-8	0	-10	6	0
N#CC1=C(N)NC(SCc2ccc(Br)cc2)=C(C#N)C12CCCCC2	24*	13	8	5	-4	0
COc1ccc(NC(=O)c2oc3ccc(S(=O)(=O)N4CCC5(CC4)OCCO5)cc3c2C)cc1	7	34*	13	-2	-22	3
CC(C)CN1CCC(=O)N(CCOc2ccccc2)CC1	5	15	0	-17	-3	2
CC12CC3CC(C1)CC(C(=O)NNC(=O)c1ccncc1)(C3)C2	-12	63*	0	9	-30	-8
O=C(CCC1CCCN(C2C3CC4CC(C3)CC2C4)C1)NCc1ccc(F)c(F)c1 (stereo not drawn)	-5	43*	0	12	-18	-5
CCOC(=O)N1CCC(N2CCN(c3cc(C)ccc3C)CC2)CC1	-10	51*	2	3	-12	4
COCCCN1C(=O)C(CC(=O)NC(c2ccccc2)c2ccccc2)CC(C(=O)N(C(C)C)C(C)C)=C1C (stereo not drawn)	-16	-18	0	-3	-4	-5
Cc1cc([N+](=O)[O-])ccc1N(C)C	-3	-8	0	15	6	-5
COc1ccc(C(=O)CSc2nnc(Cn3cnc4ccccc43)o2)cc1	4	32*	8	9	-10	-1
CCOc1ccc(CCNC(=O)C2=C(C)C(=O)OC23CCCCC3)cc1OCC	-17	-3	2	17	2	-6
Cc1nnc(SCC(=O)c2ccc(C(C)C)cc2)s1	-11	-12	3	23	9	-7
Cc1cc(C)n(CC(=O)c2cccc([N+](=O)[O-])c2)n1	0	-10	17*	9	9	-6
Cc1c(S(=O)(=O)Nc2ccc(Oc3ccccc3)cc2)c(=O)n(C)c(=O)n1C	9	15	2	-25	-7	-4
CCOC(=O)/C(=C/c1ccco1)NC(=O)c1ccc(Br)o1	-11	-6	0	19	-1	-5
CCOC(=O)C(Cc1ccccc1)C(=O)Nc1ccc(N(CC)CC)cc1 (stereo not drawn)	-2	33*	3	15	-25	-7
CCC(C)Sc1cccc(-c2nc3cc(C)ccn3c2NCc2ccccc2)c1 (stereo not drawn)	-6	43*	0	11	-20	-8
CC(OC(=O)CC1CCCCC1)C(=O)Nc1ccc(F)cc1 (stereo not drawn)	6	5	0	7	-5	-4
CC1=C/C(=N\NC(=S)Nc2cccnc2)CC(C)(C)C1	11	31	0	-8	-7	-5
CC1CCN(C2=C(NS(=O)(=O)c3ccc(Cl)cc3)C(=O)c3ccccc3C2=O)CC1	-6	-3	0	21	4	-9
CC(CC(=O)Nc1ccc2c(c1)c(=O)n(C)n2-c1cccs1)c1ccccc1 (stereo not drawn)	-2	-4	4	16	-5	-4
O=[N+]([O-])c1ccc(N(CC2CO2)S(=O)(=O)c2ccccc2)cc1 (stereo not drawn)	-2	-9	1	-14	21	-10
